{"source": "ChEMBL document CHEMBL1157539", "about": "“Thousands of chemical starting points for antimalarial lead identification” (Nature, 2010)"}
{"tested_on": "Plasmodium falciparum", "experiment": "GSK_TCMDC: Inhibition of Plasmodium falciparum 3D7 in whole red blood cells, using parasite LDH activity as an index of growth. Test compounds present at 2uM", "format": "functional", "units": {"Inhibition": "%"}}
{"smiles": "O=S(=O)(c1ccc2cc[nH]c2c1)N1CCC[C@@H]1CCN1CCC(c2c[nH]c3cnccc23)CC1", "Inhibition": 95}
{"smiles": "COc1ccc2ccccc2c1CNCC1CCN(CC2CCCCC2)CC1.O=C(O)C(F)(F)F", "Inhibition": 98}
{"smiles": "O=C1COc2ccc3ccccc3c21", "Inhibition": 99}
{"smiles": "Cc1c(CNCCCNc2cc(=O)c3ccccc3[nH]2)sc(-c2ccco2)c1Br.Cl", "Inhibition": 93}
{"smiles": "CC=CC(=O)N1CCN(c2nccc(-c3ccc(C(C)(C)C)cc3)n2)CC1", "Inhibition": 95}
{"smiles": "Cc1ccc(NC(=O)c2cccc(N3CCN(c4ccncc4)CC3)c2)cc1F.O=C(O)C(F)(F)F", "Inhibition": 100}
{"smiles": "O=C(O)C(F)(F)F.c1ccc(CNCc2cccc(-c3ccc(-c4nc5ccccc5[nH]4)cc3)c2)cc1", "Inhibition": 97}
{"smiles": "CC1(C)N=C(N)N=C(N)N1c1cccc(I)c1.Cl", "Inhibition": 95}
{"smiles": "Cc1cc(N[C@@H](Cc2ccccc2)C(=O)NC2CCCC2)nc(NCc2ccccc2C)n1.O=C(O)C(F)(F)F", "Inhibition": 91}
{"smiles": "COc1cccc(OC2CCN(C(=O)c3cc(C(C)(C)C)nn3Cc3ccccc3)CC2)c1", "Inhibition": 100}
{"smiles": "CCn1ncc2c(N3CCCC3=O)cc(C(=O)N[C@@H](Cc3ccccc3)[C@H](O)CNC(C)(C)c3cccc(C(F)(F)F)c3)cc21", "Inhibition": 98}
{"smiles": "CCCCn1c(Sc2ccc(C#N)c([N+](=O)[O-])c2)nnc1-c1cccc(Cl)c1", "Inhibition": 96}
{"smiles": "Br.COc1ccc(CCON2C(=N)N=C(N)NC2(C)C)cc1OC", "Inhibition": 96}
{"smiles": "Cc1ccc(Cn2cnc(N3CC(C)NC(C)C3)cc2=O)cc1NC(=O)Nc1ccc(-c2ccccc2)cc1.O=C(O)C(F)(F)F", "note": "(centres undefined)", "Inhibition": 96}
